Targets with a hit are over-represented here; the source holds about 7,900 in all. About 0.6% of all pairs of compound and target were hits.

The values below come from the supplement of paper PMC10849652.

UniProt Q9Y2Y0, sequence (Q9Y2Y0 whole entry, looked up): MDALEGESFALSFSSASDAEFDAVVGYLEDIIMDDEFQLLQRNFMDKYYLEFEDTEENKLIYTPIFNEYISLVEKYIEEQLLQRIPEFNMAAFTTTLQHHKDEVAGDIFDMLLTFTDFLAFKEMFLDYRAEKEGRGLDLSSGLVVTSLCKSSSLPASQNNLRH
UniProt Q9H8Y5, sequence (Q9H8Y5 whole entry, looked up): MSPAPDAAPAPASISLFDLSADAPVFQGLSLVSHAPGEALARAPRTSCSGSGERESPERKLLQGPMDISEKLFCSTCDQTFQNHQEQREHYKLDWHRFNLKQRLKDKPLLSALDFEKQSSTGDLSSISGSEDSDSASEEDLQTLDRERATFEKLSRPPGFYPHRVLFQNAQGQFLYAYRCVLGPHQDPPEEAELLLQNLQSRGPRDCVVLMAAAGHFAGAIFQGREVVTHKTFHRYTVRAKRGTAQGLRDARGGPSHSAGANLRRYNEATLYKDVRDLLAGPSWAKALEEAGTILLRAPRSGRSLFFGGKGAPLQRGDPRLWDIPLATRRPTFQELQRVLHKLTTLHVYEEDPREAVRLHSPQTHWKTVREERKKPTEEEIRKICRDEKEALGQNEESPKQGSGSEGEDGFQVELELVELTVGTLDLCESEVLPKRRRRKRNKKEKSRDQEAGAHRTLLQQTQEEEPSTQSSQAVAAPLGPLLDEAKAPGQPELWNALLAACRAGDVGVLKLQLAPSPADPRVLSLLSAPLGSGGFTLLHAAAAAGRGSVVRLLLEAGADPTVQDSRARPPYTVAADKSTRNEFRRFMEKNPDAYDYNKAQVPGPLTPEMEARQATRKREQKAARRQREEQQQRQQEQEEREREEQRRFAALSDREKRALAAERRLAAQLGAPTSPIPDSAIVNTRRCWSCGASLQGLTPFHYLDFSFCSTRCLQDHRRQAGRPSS
UniProt P08243, sequence (P08243 whole entry, looked up): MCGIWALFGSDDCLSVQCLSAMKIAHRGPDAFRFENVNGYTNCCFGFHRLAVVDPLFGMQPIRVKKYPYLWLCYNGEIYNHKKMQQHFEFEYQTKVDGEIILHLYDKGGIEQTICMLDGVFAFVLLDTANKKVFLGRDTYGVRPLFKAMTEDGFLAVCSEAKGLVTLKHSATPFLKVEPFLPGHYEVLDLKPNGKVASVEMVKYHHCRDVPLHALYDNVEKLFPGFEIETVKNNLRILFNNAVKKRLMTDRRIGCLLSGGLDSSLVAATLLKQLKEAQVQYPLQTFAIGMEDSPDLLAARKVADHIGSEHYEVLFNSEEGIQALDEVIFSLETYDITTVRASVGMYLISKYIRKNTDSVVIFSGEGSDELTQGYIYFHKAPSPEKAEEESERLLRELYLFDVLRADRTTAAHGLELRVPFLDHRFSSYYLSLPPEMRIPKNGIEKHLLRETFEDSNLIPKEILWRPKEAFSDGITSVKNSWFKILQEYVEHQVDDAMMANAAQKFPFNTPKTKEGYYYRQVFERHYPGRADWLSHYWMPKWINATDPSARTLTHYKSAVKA
UniProt Q8NBU5, sequence (Q8NBU5 whole entry, looked up): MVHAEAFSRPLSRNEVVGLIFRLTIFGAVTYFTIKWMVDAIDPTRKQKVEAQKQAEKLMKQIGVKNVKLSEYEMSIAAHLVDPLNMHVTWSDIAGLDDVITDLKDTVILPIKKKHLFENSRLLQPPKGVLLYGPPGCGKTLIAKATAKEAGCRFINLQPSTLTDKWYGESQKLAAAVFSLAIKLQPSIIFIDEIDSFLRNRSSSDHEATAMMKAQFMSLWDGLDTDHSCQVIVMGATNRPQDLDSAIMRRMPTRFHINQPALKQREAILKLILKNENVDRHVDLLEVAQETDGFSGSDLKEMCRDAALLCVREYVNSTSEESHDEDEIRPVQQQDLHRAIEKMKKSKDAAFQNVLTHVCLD
UniProt O14727, sequence (O14727 whole entry, looked up): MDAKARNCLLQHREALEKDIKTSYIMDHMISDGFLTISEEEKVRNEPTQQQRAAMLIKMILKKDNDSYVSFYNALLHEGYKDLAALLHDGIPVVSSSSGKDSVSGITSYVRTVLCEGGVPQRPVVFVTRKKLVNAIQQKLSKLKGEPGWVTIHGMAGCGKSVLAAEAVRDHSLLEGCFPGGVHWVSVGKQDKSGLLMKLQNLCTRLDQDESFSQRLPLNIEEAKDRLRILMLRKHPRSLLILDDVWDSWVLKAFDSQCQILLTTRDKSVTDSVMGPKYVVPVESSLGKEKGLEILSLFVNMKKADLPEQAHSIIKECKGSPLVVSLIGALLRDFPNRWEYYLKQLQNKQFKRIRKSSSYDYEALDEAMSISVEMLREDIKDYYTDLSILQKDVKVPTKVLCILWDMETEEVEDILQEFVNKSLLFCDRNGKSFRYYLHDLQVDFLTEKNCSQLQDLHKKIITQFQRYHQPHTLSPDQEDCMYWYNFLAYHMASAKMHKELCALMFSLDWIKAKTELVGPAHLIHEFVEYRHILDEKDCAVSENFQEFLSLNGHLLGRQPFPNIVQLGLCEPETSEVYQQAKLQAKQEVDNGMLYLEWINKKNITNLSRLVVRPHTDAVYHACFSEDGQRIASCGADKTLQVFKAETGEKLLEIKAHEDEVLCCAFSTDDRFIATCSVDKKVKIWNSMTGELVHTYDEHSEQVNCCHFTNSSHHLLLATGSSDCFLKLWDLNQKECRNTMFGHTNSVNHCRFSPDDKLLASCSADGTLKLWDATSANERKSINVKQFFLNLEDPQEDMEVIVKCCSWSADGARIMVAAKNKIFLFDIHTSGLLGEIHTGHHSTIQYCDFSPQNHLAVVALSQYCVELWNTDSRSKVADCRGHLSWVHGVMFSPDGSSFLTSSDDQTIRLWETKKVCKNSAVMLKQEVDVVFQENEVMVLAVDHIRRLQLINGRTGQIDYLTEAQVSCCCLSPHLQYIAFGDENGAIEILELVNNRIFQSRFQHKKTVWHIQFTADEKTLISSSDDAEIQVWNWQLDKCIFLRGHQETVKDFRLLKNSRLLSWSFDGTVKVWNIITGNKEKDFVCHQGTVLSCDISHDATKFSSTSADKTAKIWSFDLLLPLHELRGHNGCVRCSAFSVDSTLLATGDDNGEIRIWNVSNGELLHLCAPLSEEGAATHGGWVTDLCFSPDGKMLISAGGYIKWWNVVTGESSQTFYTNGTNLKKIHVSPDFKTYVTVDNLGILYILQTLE
UniProt Q9ULX6, sequence (Q9ULX6 whole entry, looked up): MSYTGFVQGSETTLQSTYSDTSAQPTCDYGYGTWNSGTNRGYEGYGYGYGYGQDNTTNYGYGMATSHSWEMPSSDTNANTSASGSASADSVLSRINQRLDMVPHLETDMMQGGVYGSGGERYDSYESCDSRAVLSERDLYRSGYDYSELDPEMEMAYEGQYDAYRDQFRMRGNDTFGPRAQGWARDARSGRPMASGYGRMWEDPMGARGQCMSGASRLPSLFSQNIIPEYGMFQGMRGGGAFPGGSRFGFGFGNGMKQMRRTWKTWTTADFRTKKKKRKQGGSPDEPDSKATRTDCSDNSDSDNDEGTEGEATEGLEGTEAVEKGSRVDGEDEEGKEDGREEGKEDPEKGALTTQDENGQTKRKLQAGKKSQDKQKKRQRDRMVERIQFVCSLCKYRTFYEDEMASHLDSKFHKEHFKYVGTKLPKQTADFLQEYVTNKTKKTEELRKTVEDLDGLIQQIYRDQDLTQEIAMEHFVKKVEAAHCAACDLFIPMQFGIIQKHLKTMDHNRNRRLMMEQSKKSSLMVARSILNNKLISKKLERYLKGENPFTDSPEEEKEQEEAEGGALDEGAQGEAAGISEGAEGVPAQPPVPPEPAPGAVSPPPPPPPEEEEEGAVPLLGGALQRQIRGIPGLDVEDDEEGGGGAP
UniProt Q9Y4P1, sequence (Q9Y4P1 whole entry, looked up): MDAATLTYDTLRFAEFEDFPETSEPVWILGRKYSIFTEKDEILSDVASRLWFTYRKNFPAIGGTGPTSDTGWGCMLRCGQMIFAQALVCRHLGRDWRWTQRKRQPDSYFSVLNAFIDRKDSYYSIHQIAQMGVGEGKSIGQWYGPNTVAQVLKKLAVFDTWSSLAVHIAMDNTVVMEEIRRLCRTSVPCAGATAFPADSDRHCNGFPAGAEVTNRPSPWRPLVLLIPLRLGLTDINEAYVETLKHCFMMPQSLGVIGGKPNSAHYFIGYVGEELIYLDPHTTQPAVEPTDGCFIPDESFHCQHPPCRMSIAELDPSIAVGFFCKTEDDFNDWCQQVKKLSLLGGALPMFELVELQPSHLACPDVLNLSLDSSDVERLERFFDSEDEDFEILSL
UniProt P42025, sequence (P42025 whole entry, looked up): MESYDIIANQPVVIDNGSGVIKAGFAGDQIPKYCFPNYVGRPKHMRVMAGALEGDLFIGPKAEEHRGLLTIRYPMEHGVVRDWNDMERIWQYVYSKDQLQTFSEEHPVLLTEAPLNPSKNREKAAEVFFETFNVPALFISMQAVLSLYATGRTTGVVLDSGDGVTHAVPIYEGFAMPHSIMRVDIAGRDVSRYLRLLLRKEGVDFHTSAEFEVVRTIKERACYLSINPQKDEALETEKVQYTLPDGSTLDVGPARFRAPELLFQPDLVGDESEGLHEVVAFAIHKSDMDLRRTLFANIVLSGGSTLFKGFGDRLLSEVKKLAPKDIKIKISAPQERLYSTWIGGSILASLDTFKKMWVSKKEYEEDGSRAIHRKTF
UniProt Q9UHQ4, sequence (Q9UHQ4 whole entry, looked up): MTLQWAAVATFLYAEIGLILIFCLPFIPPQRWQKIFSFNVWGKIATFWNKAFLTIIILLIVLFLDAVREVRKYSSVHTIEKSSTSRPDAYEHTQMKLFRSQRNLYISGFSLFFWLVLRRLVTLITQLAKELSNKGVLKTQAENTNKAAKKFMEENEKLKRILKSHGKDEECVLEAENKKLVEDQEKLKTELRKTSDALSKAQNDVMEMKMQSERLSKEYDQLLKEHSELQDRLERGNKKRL
UniProt P18085, sequence (P18085 whole entry, looked up): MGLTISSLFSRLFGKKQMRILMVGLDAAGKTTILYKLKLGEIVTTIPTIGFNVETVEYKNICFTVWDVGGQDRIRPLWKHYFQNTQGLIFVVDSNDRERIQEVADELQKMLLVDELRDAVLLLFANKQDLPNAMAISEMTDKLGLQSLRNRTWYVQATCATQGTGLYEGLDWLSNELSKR

Compound in the assay: c1cn2cc(-c3ccc4cn[nH]c4c3)nc(Nc3ccc(N4CCOCC4)cc3)c2n1 [entospletinib]
The assay can be described thus: log2 fold change, soluble protein after heating vs DMSO (PISA); higher = thermal stabilisation; K562 cells, 10 uM, 30 min; active = over 0.2 and 3.5 SD of the protein, either way, in both replicates (recomputed). Summed up: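 For each measurement, 10 μM compound was applied for 30 min to K562 cells at 2×10^6 cells/mL. Aliquots were heated for 3 min across 48°C-58°C, pooled, and extracted in PBS with 0.5% NP-40 at 4°C; the supernatant after 21,000xg for 90 min was soluble protein. This was quantified by TMTpro 16plex LC-MS/MS with channel sums equalised, and thermal stability was reported relative to control samples from duplicates, on a log2 fold-change scale.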
Consider BTBD6 (UniProt Q96KE9), for which the log2 fold change is 0.056 (inactive).

As to AFDN isoform 5 (UniProt P55196), the log2 fold change is -0.041 (inactive).

ATG4B isoform 2 (UniProt Q9Y4P1): the log2 fold change was 0.11 (inactive).

Turning to ATRN (UniProt O75882), the log2 fold change was 0.02 (inactive).

Regarding APPL1 (UniProt Q9UKG1), the log2 fold change was 0.027 (inactive).

In the case of ASNS (UniProt P08243), the log2 fold change is 0.004 (inactive).

For the target ARL2BP (UniProt Q9Y2Y0), the log2 fold change is -0.06 (inactive).

In the case of BRMS1 (UniProt Q9HCU9), the log2 fold change was 0.078 (inactive).

Consider AP2M1 (UniProt C9JTK4), for which the log2 fold change is 0.047 (inactive).

Turning to BCAP29 isoform 2 (UniProt Q9UHQ4), the log2 fold change is -0.005 (inactive).

In the case of ATP6V0A2 (UniProt Q9Y487), the log2 fold change is 0.009 (inactive).

For AGPS (UniProt O00116), the log2 fold change is 0.008 (inactive).

Consider ALKBH5 (UniProt Q6P6C2), for which the log2 fold change was -0.03 (inactive).

For the target AKAP8L (UniProt Q9ULX6), the log2 fold change is 0.171 (inactive).

For ATR (UniProt Q13535), the log2 fold change is -0.021 (inactive).

With ATAD1 (UniProt Q8NBU5), the log2 fold change was 0.022 (inactive).

Regarding ATP1A1 (UniProt P05023), the log2 fold change was 0.002 (inactive).

In the case of ANKZF1 (UniProt Q9H8Y5), the log2 fold change was 0.006 (inactive).

As for AKT2 (UniProt P31751), the log2 fold change was 0.005 (inactive).

In the case of ALG5 (UniProt Q9Y673), the log2 fold change is -0.005 (inactive).

In the case of ACTR1B (UniProt P42025), the log2 fold change was 0.01 (inactive).

On to BRD8 (UniProt Q9H0E9), for which the log2 fold change was 0.031 (inactive).

With AGAP3 isoform 4 (UniProt Q96P47), the log2 fold change is 0.036 (inactive).

As for ADAMTS5 (UniProt Q9UNA0), the log2 fold change was -0.145 (inactive).

For the target B4GALT1 (UniProt P15291), the log2 fold change is 0.039 (inactive).

With ARHGAP25 isoform 4 (UniProt P42331), the log2 fold change was 0.073 (inactive).

BPHL (UniProt Q86WA6): the log2 fold change was -0.01 (inactive).

As for ACADM isoform 2 (UniProt P11310), the log2 fold change is -0.001 (inactive).

Take BRIP1 (UniProt Q9BX63): the log2 fold change was -0.055 (inactive).

Turning to ATP6V1C1 (UniProt P21283), the log2 fold change is -0.02 (inactive).

For ACP1 (UniProt P24666), the log2 fold change is 0.102 (inactive).

Turning to AFG1L (UniProt Q8WV93), the log2 fold change is -0.029 (inactive).

Take APAF1 (UniProt O14727): the log2 fold change was -0.099 (inactive).

For the target ATP23 (UniProt Q9Y6H3), the log2 fold change was 0.077 (inactive).

On to APOB (UniProt P04114), for which the log2 fold change was 0.04 (inactive).

On to ATP6V0A1 isoform 3 (UniProt Q93050), for which the log2 fold change was 0.079 (inactive).

With ARL3 (UniProt P36405), the log2 fold change is 0.008 (inactive).

Consider AP2M1 (UniProt Q96CW1), for which the log2 fold change is 0.025 (inactive).

For the target ARF4 (UniProt P18085), the log2 fold change was -0.088 (inactive).
